{
  "source": "PubChem BioAssay AID493222",
  "about": "(Johns Hopkins Ion Channel Center, 2011)",
  "note": "Among all 2,400 compounds or so, about 95 (4%) were called active.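 Rule for the calls: active = mean of duplicate membrane potential ratios lying over 3 SD above or below the buffer control mean, so actives fall on both sides; inactive = the rest.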 The list is a sample of the results.",
  "data": [
    {"test": "membrane potential effects in parental HEK293, counter-screen for CHT inhibitor project, cell-based, membrane potential dye (AID 493222);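 note: parental cells lack the transporter so any hit is non-specific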;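 for membrane potential ratio readout (active if shifted either direction beyond buffer ±3SD; no single direction): ratio is peak minus trough fluorescence over baseline after EC90 choline challenge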", "settings": "choline response, at 10 µM; active = decrease or increase beyond buffer ±3SD", "values": [
      {"smiles": "O=C(Nc1nonc1-c1ccc(Cl)cc1)c1ccco1", "membrane potential ratio readout (active if shifted either direction beyond buffer ±3SD; no single direction)": "inactive"},
      {"smiles": "O=C(O)CC1=C(Nc2ccccc2)C(=O)N(c2ccccc2)C1c1ccc(Cl)cc1", "note": "(configuration not stated)", "membrane potential ratio readout (active if shifted either direction beyond buffer ±3SD; no single direction)": "inactive"},
      {"smiles": "CCC(C(=O)N1CCOCC1)n1c(C(=O)OC)cc2occc21", "note": "(configuration not stated)", "membrane potential ratio readout (active if shifted either direction beyond buffer ±3SD; no single direction)": "inactive"},
      {"smiles": "COC(=O)C(C(=O)Nc1cccc(Cl)c1C)C1CCCC1", "note": "(configuration not stated)", "membrane potential ratio readout (active if shifted either direction beyond buffer ±3SD; no single direction)": "inactive"},
      {"smiles": "CN(C)c1ccc(Nc2c3c4c(cccc4n(C)c2=O)C(=O)c2ccccc2-3)cc1", "membrane potential ratio readout (active if shifted either direction beyond buffer ±3SD; no single direction)": "inactive"},
      {"smiles": "Cc1cccc(-c2nc3ccc(C(=O)NCCN4CCN(C)CC4)cc3nc2-c2cccc(C)c2)c1", "membrane potential ratio readout (active if shifted either direction beyond buffer ±3SD; no single direction)": "inactive"},
      {"smiles": "CCS(=O)(=O)C1=NSC2=NC(=O)/C(=C\\c3ccc(OS(=O)(=O)c4ccccc4)cc3)C(=N)N21", "membrane potential ratio readout (active if shifted either direction beyond buffer ±3SD; no single direction)": "inactive"},
      {"smiles": "O=C(O)c1ccc(N/N=C/c2cn(-c3ccccc3)nc2-c2cccs2)cc1", "membrane potential ratio readout (active if shifted either direction beyond buffer ±3SD; no single direction)": "inactive"},
      {"smiles": "Cc1ccc(S(=O)(=O)/N=C(/NC(=S)Nc2c(C)n(C)n(-c3ccccc3)c2=O)c2ccccc2)cc1", "membrane potential ratio readout (active if shifted either direction beyond buffer ±3SD; no single direction)": "inactive"},
      {"smiles": "Cn1c2ccccc2c(=O)c2c(O)cccc21", "membrane potential ratio readout (active if shifted either direction beyond buffer ±3SD; no single direction)": "inactive"},
      {"smiles": "Cc1ccc(C(=O)NC2CCCC(C)C2C)cc1S(=O)(=O)N1CCCCC1", "note": "(configuration not stated)", "membrane potential ratio readout (active if shifted either direction beyond buffer ±3SD; no single direction)": "inactive"},
      {"smiles": "CC(=O)c1ccc(Oc2cc(C)nc(-n3nc(C)cc3C)n2)cc1", "membrane potential ratio readout (active if shifted either direction beyond buffer ±3SD; no single direction)": "inactive"},
      {"smiles": "Cc1cc(OC(C)C(=O)Nc2ccc(S(=O)(=O)Nc3onc(C)c3C)cc2)cc(C)c1Cl", "note": "(configuration not stated)", "membrane potential ratio readout (active if shifted either direction beyond buffer ±3SD; no single direction)": "inactive"},
      {"smiles": "Cc1ccc(SC(CC(=O)c2ccc(C(C)(C)C)cc2)C(=O)O)cc1", "note": "(configuration not stated)", "membrane potential ratio readout (active if shifted either direction beyond buffer ±3SD; no single direction)": "inactive"},
      {"smiles": "COC(=O)CN1C(C)=Nc2ccc(Br)cc2C1c1ccccc1", "note": "(configuration not stated)", "membrane potential ratio readout (active if shifted either direction beyond buffer ±3SD; no single direction)": "inactive"},
      {"smiles": "COc1ccc(C(=O)NC(C)c2nccs2)cc1OC1CCN(C(C)C)CC1", "note": "(configuration not stated)", "membrane potential ratio readout (active if shifted either direction beyond buffer ±3SD; no single direction)": "inactive"},
      {"smiles": "Cc1oc2cc([N+](=O)[O-])c(O)c([N+](=O)[O-])c2c1C(=O)c1ccc(Br)cc1", "membrane potential ratio readout (active if shifted either direction beyond buffer ±3SD; no single direction)": "2.79 (active)"},
      {"smiles": "COC(=O)c1ccccc1NC(=O)Cn1nc(C(F)(F)F)c2c1CCC2", "membrane potential ratio readout (active if shifted either direction beyond buffer ±3SD; no single direction)": "inactive"},
      {"smiles": "C=CCn1c(SCc2ccc(C(=O)NCCO)cc2)nc2ccccc2c1=O", "membrane potential ratio readout (active if shifted either direction beyond buffer ±3SD; no single direction)": "inactive"},
      {"smiles": "Cc1c(C(=O)OC(C)C)sc(NC(=O)c2cccnc2)c1C#N", "membrane potential ratio readout (active if shifted either direction beyond buffer ±3SD; no single direction)": "inactive"},
      {"smiles": "OC1CN=C2Sc3ccccc3N2C1", "note": "(configuration not stated)", "membrane potential ratio readout (active if shifted either direction beyond buffer ±3SD; no single direction)": "inactive"},
      {"smiles": "CCCCCn1c(=O)c(C(=O)OCC)c(Cl)c2ccccc21", "membrane potential ratio readout (active if shifted either direction beyond buffer ±3SD; no single direction)": "inactive"},
      {"smiles": "Nc1cc(N2CCCCCC2)c2nonc2c1[N+](=O)[O-]", "membrane potential ratio readout (active if shifted either direction beyond buffer ±3SD; no single direction)": "inactive"},
      {"smiles": "COc1ccc(NC(=O)c2sc(N)nc2-c2ccccc2)cc1", "membrane potential ratio readout (active if shifted either direction beyond buffer ±3SD; no single direction)": "inactive"},
      {"smiles": "O=C1c2cccc3cccc(c23)C(=O)N1CCCCCc1n[nH]c(=S)o1", "membrane potential ratio readout (active if shifted either direction beyond buffer ±3SD; no single direction)": "inactive"},
      {"smiles": "Cc1cccc(C)c1NC(=O)c1ccc(CN2CCc3ccccc3C2)cc1", "membrane potential ratio readout (active if shifted either direction beyond buffer ±3SD; no single direction)": "inactive"},
      {"smiles": "CC1CCN(C(=O)CN(c2ccc(Oc3ccccc3)cc2)S(C)(=O)=O)CC1", "membrane potential ratio readout (active if shifted either direction beyond buffer ±3SD; no single direction)": "inactive"},
      {"smiles": "O=C(NCCCn1ccnc1)C(=O)c1cn(CC(=O)N2CCCCCC2)c2ccccc12", "membrane potential ratio readout (active if shifted either direction beyond buffer ±3SD; no single direction)": "inactive"},
      {"smiles": "CCC(Oc1ccccc1C)C(=O)Nc1ccc(S(=O)(=O)Nc2cc(C)on2)cc1", "note": "(configuration not stated)", "membrane potential ratio readout (active if shifted either direction beyond buffer ±3SD; no single direction)": "inactive"},
      {"smiles": "O=C(C1CCN(S(=O)(=O)c2ccc(Br)s2)CC1)N1CCN(c2ccccc2)CC1", "membrane potential ratio readout (active if shifted either direction beyond buffer ±3SD; no single direction)": "inactive"},
      {"smiles": "O=C(Nc1ccccc1C(=O)NCCCn1ccnc1)c1ccc(Cl)cc1Cl", "membrane potential ratio readout (active if shifted either direction beyond buffer ±3SD; no single direction)": "inactive"},
      {"smiles": "O=C(/C=C/c1cn(-c2ccccc2)nc1-c1ccc2c(c1)OCCO2)NCCCN1CCOCC1", "membrane potential ratio readout (active if shifted either direction beyond buffer ±3SD; no single direction)": "inactive"},
      {"smiles": "O=C(OCC(=O)c1c[nH]c2ccccc12)c1cccc(O)c1", "membrane potential ratio readout (active if shifted either direction beyond buffer ±3SD; no single direction)": "inactive"},
      {"smiles": "COc1ccc(C(=O)NC(Cc2ccc(OC(=O)c3ccc(OC)cc3)cc2)C(=O)O)cc1", "note": "(configuration not stated)", "membrane potential ratio readout (active if shifted either direction beyond buffer ±3SD; no single direction)": "inactive"},
      {"smiles": "CC(=O)OCCOCn1cnn2c(=O)c(Br)c(C)nc12", "membrane potential ratio readout (active if shifted either direction beyond buffer ±3SD; no single direction)": "inactive"},
      {"smiles": "CC(C)(C)c1ccc(C(=O)CSc2ncn[nH]2)cc1", "membrane potential ratio readout (active if shifted either direction beyond buffer ±3SD; no single direction)": "inactive"},
      {"smiles": "O=C(CCCN1C(=O)CSc2ncccc21)N1CCN(c2cccc(C(F)(F)F)c2)CC1", "membrane potential ratio readout (active if shifted either direction beyond buffer ±3SD; no single direction)": "inactive"},
      {"smiles": "O=C(c1cccs1)C1C(c2ccc(Br)cc2)NC(=S)NC1(O)C(F)(F)F", "note": "(configuration not stated)", "membrane potential ratio readout (active if shifted either direction beyond buffer ±3SD; no single direction)": "inactive"},
      {"smiles": "CC(NC(=O)c1ccc(N2CCNCC2)c([N+](=O)[O-])c1)C12CC3CC(CC(C3)C1)C2", "note": "(configuration not stated)", "membrane potential ratio readout (active if shifted either direction beyond buffer ±3SD; no single direction)": "inactive"},
      {"smiles": "Cc1ccccc1-n1nnc2c(=O)oc3ccccc3c21", "membrane potential ratio readout (active if shifted either direction beyond buffer ±3SD; no single direction)": "inactive"},
      {"smiles": "CCn1c(SCCC(C)C)nnc1-c1c[nH]c2ccccc12", "membrane potential ratio readout (active if shifted either direction beyond buffer ±3SD; no single direction)": "inactive"},
      {"smiles": "O=C(c1c(F)cccc1Cl)N1CCN(S(=O)(=O)c2ccc3c(c2)OCCCO3)CC1", "membrane potential ratio readout (active if shifted either direction beyond buffer ±3SD; no single direction)": "inactive"},
      {"smiles": "CC(=O)Nc1nc2c(s1)C(=O)NCC(C)(C)C2", "membrane potential ratio readout (active if shifted either direction beyond buffer ±3SD; no single direction)": "inactive"},
      {"smiles": "O=S(=O)(c1cccc(-c2nnc(SC(F)F)n2-c2ccccc2)c1)N1CCCCC1", "membrane potential ratio readout (active if shifted either direction beyond buffer ±3SD; no single direction)": "inactive"},
      {"smiles": "CCCCOc1ccc(Cl)cc1CSc1nncn1N", "membrane potential ratio readout (active if shifted either direction beyond buffer ±3SD; no single direction)": "inactive"},
      {"smiles": "FC(F)(F)c1cccc(NC(=S)Nc2cccc(Cl)c2)c1", "membrane potential ratio readout (active if shifted either direction beyond buffer ±3SD; no single direction)": "inactive"},
      {"smiles": "Cc1ccc(CS(=O)(=O)c2ncc(Cl)c(C(=O)Nc3nnc(C)s3)n2)cc1", "membrane potential ratio readout (active if shifted either direction beyond buffer ±3SD; no single direction)": "inactive"},
      {"smiles": "CCOC(=O)C1(CCOC)CCN(Cc2ccc(C(=O)OC)cc2)CC1", "membrane potential ratio readout (active if shifted either direction beyond buffer ±3SD; no single direction)": "inactive"},
      {"smiles": "CCN(CC)CCC(c1ccc2c(c1)OCO2)c1c(OC)cc(OC)c2c(-c3ccccc3)cc(=O)oc12", "note": "(configuration not stated)", "membrane potential ratio readout (active if shifted either direction beyond buffer ±3SD; no single direction)": "inactive"},
      {"smiles": "Cc1cccc(N(C)C(=O)CN2C(=O)COc3ccc(S(=O)(=O)N4CCCCCC4)cc32)c1", "membrane potential ratio readout (active if shifted either direction beyond buffer ±3SD; no single direction)": "-12.1 (active)"},
      {"smiles": "CCc1cc2c(N3CCN(c4nnc(CC)s4)CC3)ncnc2s1", "membrane potential ratio readout (active if shifted either direction beyond buffer ±3SD; no single direction)": "inactive"},
      {"smiles": "COc1ccc(OCC(=O)OCCN(C)C)cc1", "membrane potential ratio readout (active if shifted either direction beyond buffer ±3SD; no single direction)": "inactive"},
      {"smiles": "CCOc1ccccc1Nc1ccc2nonc2c1[N+](=O)[O-]", "membrane potential ratio readout (active if shifted either direction beyond buffer ±3SD; no single direction)": "inactive"},
      {"smiles": "COc1ccc(Cn2c(=O)sc3ccccc32)cc1OC", "membrane potential ratio readout (active if shifted either direction beyond buffer ±3SD; no single direction)": "-8.59 (active)"},
      {"smiles": "Cc1nn(CC(=O)NCC2CCCO2)c(=O)c2cc3ccccc3n12", "note": "(configuration not stated)", "membrane potential ratio readout (active if shifted either direction beyond buffer ±3SD; no single direction)": "inactive"},
      {"smiles": "O=C(Nc1ccn(Cc2ccccc2)n1)c1n[nH]c([N+](=O)[O-])c1Cl", "membrane potential ratio readout (active if shifted either direction beyond buffer ±3SD; no single direction)": "inactive"},
      {"smiles": "COc1ccc(C(=O)NC(=S)NNC(=O)CCc2ccccc2)cc1", "membrane potential ratio readout (active if shifted either direction beyond buffer ±3SD; no single direction)": "inactive"},
      {"smiles": "CCN(Cc1ccccc1)S(=O)(=O)c1cc(C(=O)O)ccc1OC", "membrane potential ratio readout (active if shifted either direction beyond buffer ±3SD; no single direction)": "inactive"},
      {"smiles": "COc1ccc(-n2nnnc2CNC(=O)c2ccc3ccccc3c2)cc1", "membrane potential ratio readout (active if shifted either direction beyond buffer ±3SD; no single direction)": "inactive"},
      {"smiles": "Cc1oc2c(F)c(F)c(F)c(F)c2c1S(=O)(=O)Nc1cccc(C(F)(F)F)c1", "membrane potential ratio readout (active if shifted either direction beyond buffer ±3SD; no single direction)": "inactive"},
      {"smiles": "O=[N+]([O-])c1ccccc1Nc1ccc(O)cc1", "membrane potential ratio readout (active if shifted either direction beyond buffer ±3SD; no single direction)": "2.4 (active)"},
      {"smiles": "Cc1ccccc1-n1c(C)cc(/C=N/NC(=O)c2ccc(CN3CCOCC3)cc2)c1C", "membrane potential ratio readout (active if shifted either direction beyond buffer ±3SD; no single direction)": "inactive"},
      {"smiles": "C/C(=N\\NC(N)=S)c1cccnc1", "membrane potential ratio readout (active if shifted either direction beyond buffer ±3SD; no single direction)": "inactive"},
      {"smiles": "COc1ccc(C(CNC(=O)c2cccc(NS(=O)(=O)c3ccc(C)c(F)c3)c2)N2CCCC2)cc1", "note": "(configuration not stated)", "membrane potential ratio readout (active if shifted either direction beyond buffer ±3SD; no single direction)": "inactive"},
      {"smiles": "CCOc1ccc(/C=C2\\SC(=S)N(NC(=O)c3ccncc3)C2=O)cc1OC", "membrane potential ratio readout (active if shifted either direction beyond buffer ±3SD; no single direction)": "inactive"},
      {"smiles": "CCCCn1c(SCC(=O)NCC2CCCO2)nc2ccc(N3CCOCC3)cc2c1=O", "note": "(configuration not stated)", "membrane potential ratio readout (active if shifted either direction beyond buffer ±3SD; no single direction)": "inactive"},
      {"smiles": "CCC(C)c1ccc(NC(=S)NCc2ccccn2)cc1", "note": "(configuration not stated)", "membrane potential ratio readout (active if shifted either direction beyond buffer ±3SD; no single direction)": "inactive"}
    ]}
  ]
}
